The target in assay [1] is Alpha-galactosidase (Coffea arabica) (UniProt Q42656). The assay can be described thus: Counterscreen for Glucocerebrosidase Inhibitors: qHTS Assay for Coffee Bean alpha-Galactosidase at pH 4.5 (AID 957; active = well fitted curve in the direction sought with a large enough effect; an effect the other way counts as inactive or inconclusive;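 note: plate controls were enzyme alone for no effect and no enzyme for full effect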). An outline of the steps:
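Green coffee bean enzyme (2 nM final) was incubated with compounds (0.7 nM to 77 uM) and 4-methylumbelliferyl alpha-D-galactopyranoside (80 uM final) in 50 mM citric acid, 0.005% Tween-20, pH 4.5, 20 min at room temperature; AC50 from Hill fits.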
Background: The purpose of a counterscreen is to sort out artefacts and off-target activity.

The target is the same in assay [2]. The assay can be described thus: Counterscreen for Glucocerebrosidase Inhibitors: qHTS Assay for Coffee Bean alpha-Galactosidase at pH 5.9 (AID 998; active = well fitted curve in the direction sought with a large enough effect; an effect the other way counts as inactive or inconclusive;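 note: plate controls were uninhibited enzyme for no effect and no-enzyme basal signal for full effect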). In a few lines:
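Green coffee bean enzyme (2 nM) with 4-methylumbelliferyl alpha-D-galactopyranoside (80 uM) in 50 mM citric acid, 0.005% Tween-20, pH 5.9, 20 min at room temperature; compounds 0.7 nM–77 uM. Stopped at pH 10, fluorescence Ex365/Em440; Hill-fit AC50.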

The nature of assay [3]: qHTS for Inhibitors of the Functional Ribonucleoprotein Complex (vRNP) of Lassa (LASV) Arenavirus: LASV Primary Screen - GLuc reporter signal (AID 1347082; calls by dose curve; tested in HEK293 reporter line; note: nearly all actives have a fitted effect of over 60% in size; note: potency is the fitted concentration of half-maximal effect; for activity change, negative = inhibition: % is set by controls: 0 for no effect and ±100 for the full control effect). On the technique in general: Quantitative high-throughput screening tests each substance at several concentrations.
Assay [4] in a line: qHTS for Inhibitors of the Functional Ribonucleoprotein Complex (vRNP) of Lassa (LASV) Arenavirus: Viability assay - alamar blue signal for LASV Primary Screen (AID 1347083; calls by dose curve; tested in HEK293 reporter line; note: nearly all actives have a fitted effect of over 80% in size; note: potency is the fitted concentration of half-maximal effect).
A short description of assay [5]: qHTS for Inhibitors of the Functional Ribonucleoprotein Complex (vRNP) of Lymphocytic Choriomeningitis Arenaviruses (LCMV): Viability assay - alamar blue signal for LCMV Primary Screen (AID 1347085; calls by dose curve; tested in HEK293 reporter line; note: nearly all actives have a fitted effect of over 80% in size; note: potency is the fitted concentration of half-maximal effect).
The target of assay [6] is Nucleoprotein (Lymphocytic choriomeningitis virus (strain Armstrong)) (UniProt P09992). Description: qHTS for Inhibitors of the Functional Ribonucleoprotein Complex (vRNP) of Lymphocytic Choriomeningitis Arenaviruses (LCMV): LCMV Primary Screen - GLuc reporter signal (AID 1347086). Note: % is set by controls: 0 for no effect and ±100 for the full control effect; nearly all actives have a fitted effect of over 70% in size.
Sequence of Nucleoprotein (Lymphocytic choriomeningitis virus (strain Armstrong)) (P09992 whole entry, looked up): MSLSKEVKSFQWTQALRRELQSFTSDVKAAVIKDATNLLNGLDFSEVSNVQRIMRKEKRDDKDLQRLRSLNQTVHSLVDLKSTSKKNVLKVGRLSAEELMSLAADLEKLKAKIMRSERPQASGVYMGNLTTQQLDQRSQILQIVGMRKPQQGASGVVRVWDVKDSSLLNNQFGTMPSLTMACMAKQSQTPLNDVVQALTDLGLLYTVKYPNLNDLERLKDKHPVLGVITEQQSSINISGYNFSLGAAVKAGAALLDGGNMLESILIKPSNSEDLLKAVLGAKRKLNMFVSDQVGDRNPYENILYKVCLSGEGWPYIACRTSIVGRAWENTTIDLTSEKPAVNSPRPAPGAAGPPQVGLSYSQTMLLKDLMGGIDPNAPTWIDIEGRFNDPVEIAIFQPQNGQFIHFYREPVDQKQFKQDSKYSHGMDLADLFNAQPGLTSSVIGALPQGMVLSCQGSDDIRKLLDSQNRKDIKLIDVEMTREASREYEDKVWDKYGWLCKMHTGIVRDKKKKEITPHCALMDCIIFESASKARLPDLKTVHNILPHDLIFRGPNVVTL
Assay [7] can be described thus: Primary qHTS to identify inhibitors of SARS-CoV-2 cell entry (AID 1645846). Note: nearly all actives have a fitted effect of over 45% in size. Note: potency is the fitted concentration of half-maximal effect. Particulars: activity change, negative = inhibition: at 57.1 µM (top of the series) unless noted. In a few lines: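 Data are normalized to wells receiving SARS-CoV-2-S pseudoparticles and those given bald particles. Entry signal was luciferase luminescence in stable hACE2 Expi293F cells, 48 hr post-infection, after 1 hr compound pretreatment.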

Assay [8] in a line: Cytotoxicity counterscreen for inhibitors of SARS-CoV-2 cell entry (AID 1645845). Note: nearly all actives have a fitted effect of over 50% in size. In a few lines:
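HEK293-ACE2 cells (Expi293F stably expressing human ACE2) seeded overnight, then compound for 1 h plus 48 h at 37C. Viability as ATP content by luminescence; normalized to wells with cells and media-only wells.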

For assay [9], the target named is Cytochrome P450 2C9 (Homo sapiens) (UniProt P11712). The assay can be described thus: qHTS Assay for Inhibitors and Substrates of Cytochrome P450 2C9 (AID 883; active = well fitted curve in the direction sought with a large enough effect; an effect the other way counts as inactive or inconclusive; note: potency is the fitted concentration of half-maximal effect; nearly all actives have a fitted effect of over 60% in size). In a few lines: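 Signal: luciferase luminescence reporting luciferin produced by CYP2C9. Conditions: 10nM enzyme, Luciferin-H 100uM at KM, 25mM KPO4, 37C, 60 min NADPH-driven reaction. Reference: 57uM sulphaphenazole as 100% inhibition.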
Sequence of Cytochrome P450 2C9 (Homo sapiens) (P11712 whole entry, looked up): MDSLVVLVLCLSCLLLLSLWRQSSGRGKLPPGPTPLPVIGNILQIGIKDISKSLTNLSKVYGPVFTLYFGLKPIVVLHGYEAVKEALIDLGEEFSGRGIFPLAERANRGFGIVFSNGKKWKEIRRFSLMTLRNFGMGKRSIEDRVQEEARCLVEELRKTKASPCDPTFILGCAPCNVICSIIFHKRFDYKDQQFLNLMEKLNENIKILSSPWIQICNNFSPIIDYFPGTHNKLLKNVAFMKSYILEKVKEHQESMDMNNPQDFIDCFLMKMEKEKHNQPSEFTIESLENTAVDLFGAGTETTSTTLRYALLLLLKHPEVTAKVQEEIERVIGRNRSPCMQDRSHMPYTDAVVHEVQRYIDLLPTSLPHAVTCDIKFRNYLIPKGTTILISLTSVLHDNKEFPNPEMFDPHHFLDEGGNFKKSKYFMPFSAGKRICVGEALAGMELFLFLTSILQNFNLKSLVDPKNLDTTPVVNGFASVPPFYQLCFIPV

Assay [10] concerns the target Cytochrome P450 3A4 (Homo sapiens) (UniProt P08684). The assay can be described thus: qHTS Assay for Inhibitors and Substrates of Cytochrome P450 3A4 (AID 884; active = well fitted curve in the direction sought with a large enough effect; an effect the other way counts as inactive or inconclusive; note: potency is the fitted concentration of half-maximal effect; nearly all actives have a fitted effect of over 50% in size). In a few lines:
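20 nM human CYP3A4 with 25 uM Luciferin-PPXE (at KM) in 200 mM KPO4, preincubated 10 min with compound; NADPH regeneration started a 60 min RT reaction. Luciferin detected by luminescence, normalized to 57 uM ketoconazole as full inhibition.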

Assay [11] has the same target. The assay can be described thus: qHTS Assay for Activators of Cytochrome P450 3A4 (AID 885; active = well fitted curve in the direction sought with a large enough effect; an effect the other way counts as inactive or inconclusive; note: nearly all actives have a fitted effect of over 65% in size). In a few lines:
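Steps: enzyme/substrate mix dispensed; compound added, 10 min RT; NADPH regeneration solution added, 60 min RT; luciferin detection buffer stops reaction; 20 min later luminescence measured.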

For assay [12], the target named is Cytochrome P450 2D6 (Homo sapiens) (UniProt P10635). The assay can be described thus: qHTS Assay for Inhibitors and Substrates of Cytochrome P450 2D6 (AID 891; active = well fitted curve in the direction sought with a large enough effect; an effect the other way counts as inactive or inconclusive; note: potency is the fitted concentration of half-maximal effect; nearly all actives have a fitted effect of over 60% in size). An outline of the steps: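 Human CYP2D6 (5 nM) with 30 uM Luciferin-ME EGE (at Km) in 100 mM KPO4, compound preincubated 10 min, then NADPH regeneration system for 60 min at room temperature. Luciferin read by luminescence; normalized to 1.43 uM quinidine.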
Sequence of Cytochrome P450 2D6 (Homo sapiens) (P10635 whole entry, looked up): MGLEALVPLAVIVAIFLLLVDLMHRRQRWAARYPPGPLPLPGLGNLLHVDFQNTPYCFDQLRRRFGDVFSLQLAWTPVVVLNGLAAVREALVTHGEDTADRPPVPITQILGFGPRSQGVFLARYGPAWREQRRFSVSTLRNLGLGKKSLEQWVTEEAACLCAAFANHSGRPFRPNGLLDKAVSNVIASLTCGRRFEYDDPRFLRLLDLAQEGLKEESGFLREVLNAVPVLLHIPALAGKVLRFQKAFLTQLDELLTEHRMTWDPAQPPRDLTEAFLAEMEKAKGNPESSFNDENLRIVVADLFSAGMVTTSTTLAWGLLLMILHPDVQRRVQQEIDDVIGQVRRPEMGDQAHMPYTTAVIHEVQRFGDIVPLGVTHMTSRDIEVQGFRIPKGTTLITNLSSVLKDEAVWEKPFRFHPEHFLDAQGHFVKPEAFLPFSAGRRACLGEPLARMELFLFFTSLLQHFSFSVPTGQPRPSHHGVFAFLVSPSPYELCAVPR

In assay [13] the target is Cytochrome P450 2C19 (Homo sapiens) (UniProt P33261). The assay can be described thus: qHTS Assay for Inhibitors and Substrates of Cytochrome P450 2C19 (AID 899; active = well fitted curve in the direction sought with a large enough effect; an effect the other way counts as inactive or inconclusive; note: potency is the fitted concentration of half-maximal effect; nearly all actives have a fitted effect of over 60% in size). In a few lines: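 Signal comes from luciferase acting on luciferin released by CYP2C19-mediated hydroxylation of Luciferin-H EGE, 10uM (KM). Assay mix: 5nM enzyme, 50mM KPO4; 60 min at 37C with NADPH regeneration. Data normalized against 57uM ketoconazole.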
Sequence of Cytochrome P450 2C19 (Homo sapiens) (P33261 whole entry, looked up): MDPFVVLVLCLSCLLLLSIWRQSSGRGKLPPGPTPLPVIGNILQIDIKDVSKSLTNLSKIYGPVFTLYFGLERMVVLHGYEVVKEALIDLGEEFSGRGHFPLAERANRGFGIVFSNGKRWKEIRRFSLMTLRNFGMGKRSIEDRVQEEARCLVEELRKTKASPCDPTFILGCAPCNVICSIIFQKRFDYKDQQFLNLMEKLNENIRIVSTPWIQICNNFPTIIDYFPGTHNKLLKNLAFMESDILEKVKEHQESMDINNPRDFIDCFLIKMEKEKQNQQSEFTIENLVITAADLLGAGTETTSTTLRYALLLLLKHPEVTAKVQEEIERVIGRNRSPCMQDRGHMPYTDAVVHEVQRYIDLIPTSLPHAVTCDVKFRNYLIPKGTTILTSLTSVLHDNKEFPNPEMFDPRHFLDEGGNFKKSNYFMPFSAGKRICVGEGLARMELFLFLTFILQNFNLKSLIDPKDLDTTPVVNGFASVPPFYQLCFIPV

Assay [14] in a line: qHTS profiling of the MIPE4 collection as inhibitors of Plasmodium falciparum (3D7) proliferation (AID 743344; call rule not given here;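 note: scaled between DMSO vehicle wells and 0.29 µM artemisinin as full inhibition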). Particulars: P. falciparum 3D7 in erythrocytes, SYBR Green DNA fluorescence, 72 h; at 28.5 µM (top of the series) unless noted. An outline of the steps:
(§1)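 Erythrocytes infected with P. falciparum (0.3% parasitemia, 2.5% hematocrit) incubated with compounds 72 h at 37 C, 5% CO2. Lysis with saponin/Triton buffer containing SYBR Green I, overnight at room temperature in the dark; DNA fluorescence (485/535 nm) normalised to 0.29 uM artemisinin and DMSO.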

A short description of assay [15]: qHTS profiling of the MIPE4 collection as inhibitors of Plasmodium falciparum (DD2) proliferation (AID 743345; call rule not given here). To be noted: P. falciparum Dd2 in erythrocytes, SYBR Green DNA, 72 h; at 28.5 µM (top of the series) unless noted. An outline of the steps: as §1
Assay [16] is described as follows: qHTS profiling of the MIPE4 collection as inhibitors of Plasmodium falciparum (DD2) proliferation (Rep 2) (AID 743346; call rule not given here). Particulars: P. falciparum Dd2 in erythrocytes, SYBR Green DNA, 72 h; at 28.5 µM (top of the series) unless noted. In a few lines: as §1
Assay [17] can be described thus: qHTS profiling of the MIPE4 collection as inhibitors of Plasmodium falciparum (HB3) proliferation (AID 743347; call rule not given here;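 note: plate controls were DMSO vehicle wells for no effect and artemisinin wells for full effect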). To be noted: P. falciparum HB3 in erythrocytes, SYBR Green DNA, 72 h; at 28.5 µM (top of the series) unless noted. An outline of the steps:
as §1

Assay [18] is described as follows: Confirmatory qHTS for VERO E6 Cytotoxicity Assay: Counterscreen for SARS-CoV-2 CPE Assay (AID 1508605).

Structures are written as SMILES. Inconclusive results are not listed. Calls of active or inactive are those of the source. Unless noted, calls come from the whole dose curve. Square brackets hold non-standard residues; d marks the D form. Peptide text beside a SMILES is read from it. * marks the point of attachment. Nva = CCC[C@H](N)C(=O)O; Cbz = O=C(OCc1ccccc1)*

Experimental findings from PubChem BioAssay (NCATS) are described below.

Sequence of Alpha-galactosidase (Coffea arabica) (Q42656 whole entry, looked up): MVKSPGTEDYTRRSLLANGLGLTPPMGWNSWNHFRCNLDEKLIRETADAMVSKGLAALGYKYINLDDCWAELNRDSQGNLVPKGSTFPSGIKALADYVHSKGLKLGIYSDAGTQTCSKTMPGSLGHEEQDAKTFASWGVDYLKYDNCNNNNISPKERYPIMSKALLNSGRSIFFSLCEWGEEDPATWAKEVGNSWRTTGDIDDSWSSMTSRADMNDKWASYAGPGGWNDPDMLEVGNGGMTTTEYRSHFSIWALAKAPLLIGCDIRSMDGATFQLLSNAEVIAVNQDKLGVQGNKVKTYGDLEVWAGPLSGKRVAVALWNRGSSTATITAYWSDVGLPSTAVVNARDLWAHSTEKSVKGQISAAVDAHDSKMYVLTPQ
Sequence of Cytochrome P450 3A4 (Homo sapiens) (P08684 whole entry, looked up): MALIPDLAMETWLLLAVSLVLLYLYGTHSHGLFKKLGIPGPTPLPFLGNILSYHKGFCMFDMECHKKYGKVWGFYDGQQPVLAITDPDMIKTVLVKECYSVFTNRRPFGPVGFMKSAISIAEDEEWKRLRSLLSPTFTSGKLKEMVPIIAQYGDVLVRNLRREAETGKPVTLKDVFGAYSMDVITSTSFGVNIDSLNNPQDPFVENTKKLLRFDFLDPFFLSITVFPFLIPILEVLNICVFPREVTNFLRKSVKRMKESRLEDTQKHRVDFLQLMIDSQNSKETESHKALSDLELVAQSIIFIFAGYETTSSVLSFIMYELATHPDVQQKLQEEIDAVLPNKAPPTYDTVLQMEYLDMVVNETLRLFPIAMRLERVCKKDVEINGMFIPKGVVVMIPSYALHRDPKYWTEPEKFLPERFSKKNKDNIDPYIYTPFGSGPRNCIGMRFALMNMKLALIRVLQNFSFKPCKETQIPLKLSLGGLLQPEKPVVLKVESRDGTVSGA

On to `O=Nc1c(-c2c(O)[nH]c3cc(Br)ccc23)[nH]c2ccccc12`, for which the compound was called inactive in assay [1] and in assay [2]. In addition, the Potency entry in [3], in [5] and in assay [6] was “inactive” each time. In addition, the Potency in assay [4] was 15.8 µM (active).
As for `CCS(=O)(=O)Nc1ccc2[nH]c(O)c(C(=Nc3ccc(CN4CCCCC4)cc3)c3ccccc3)c2c1`, the Potency was 9.68 µM (active) in assay [3], 2.17 µM (active) in [4], 0.968 µM (active) in assay [5] and 2.82 µM (active) in assay [7].
Take `N#Cc1cc(NC(=O)Nc2nnc(-c3ccncc3)s2)ccc1-c1cn[nH]c1`: the Potency result in [3], in [4], in assay [8] and in [7] was “inactive” each time. Besides, the Potency in assay [5] was 6.85 µM (active).
Turning to `COc1c2ccoc2cc2oc(=O)ccc12`, the Potency in [9] is 5.01 µM (active); in assay [10] it was 10 µM (active); in [12], 2 µM (active); in [13], 3.16 µM (active). Moreover, the Potency result in assay [11], in [3], in assay [4], in assay [5] and in assay [6] was “inactive” in each case.
For `CON=C(C(=O)N[C@@H]1C(=O)N2C(C(=O)O)=C(Cn3ccc(=N)n3CCO)CS[C@H]12)c1csc(N)n1`, the parasite growth, % of DMSO control in [14] came out at 60.9%. Besides, the parasite growth remaining, % of DMSO control (lower = more inhibition) in assay [15] came out at 93.5%. In addition, the parasite growth, % of control (lower = inhibition) in [16] is 92%. For the same compound, in assay [17], the growth, % of control was found to be 99.1%. Also, the Potency entry in [3], in [4], in [5] and in [6] was “inactive” in each case.
Turning to `COc1ccc(-c2oc3c(CC=C(C)C)c(O)cc(O)c3c(=O)c2O)cc1`, the Potency result in assay [3] is “inactive”. The Potency in assay [4] was 38.5 µM (active); in assay [5] it was 3.43 µM (active). Further, in assay [7], the activity change, negative = inhibition is -9.03%.
For the compound `CC1=C(C(=O)Nc2cc3cn[nH]c3cc2F)C(c2ccc(Cl)cc2F)N=C(c2ccnc(Cl)c2)N1` (stereo not given), the Potency entry in [3], in assay [4], in assay [5] and in assay [8] was “inactive” in each case.
In the case of `Cc1cc(NC(=O)Nc2ccc3c(ccn3C)c2)sn1`, the call in [1] and in [2] was inactive. Further, the Potency entry in assay [3], in [4], in [5] and in assay [6] was “inactive” each time.
Consider `CN(C)S(=O)(=O)c1ccc2c(c1)C(=Cc1cc3c([nH]1)CCCC3)C(=O)N2`, for which the Potency entry in assay [3] and in [8] was “inactive” in each case. Also, the results for the Potency in [4] and in [5] were 10.9 µM (active) and 2.73 µM (active), respectively.
On to `CN(N=O)C(=O)N[C@H]1C(O)OC(CO)[C@@H](O)[C@H]1O` (stereo not given in full), for which the Potency in assay [13] was 7.94 µM (active). Further, the Potency entry in assay [3], in assay [4], in [5] and in assay [6] was “inactive” each time.
As to `CC(C)n1cnc2c(NCCCCCCNC(=O)OC(C)(C)C)nc(NCCO)nc21`, the Potency result in [3], in [4] and in [5] was “inactive” in each case. Further, the Potency in [7] is 28.2 µM (active).
For the compound `CCC[C@@H](C=O)NC(=O)[C@H](CC(C)C)NC(=O)[C@H](CC(C)C)NC(=O)OCc1ccccc1` (Cbz-Leu-Leu-[Nva]-aldehyde), the Potency in [3] is 3.43 µM (active); in assay [4], 5.44 µM (active); in assay [5], 12.2 µM (active); in [18], 714 nM (active); in [7] it was 0.891 µM (active).
With `Cc1cccc2c1CC[C@H](CN1CCC(c3c(Cl)cccc3Cl)CC1)C[C@@H]2O`, the parasite growth remaining, % of DMSO control (lower = more inhibition) in assay [15] turned out to be 25.2%. The Potency entry in [3], in assay [4], in assay [5] and in assay [6] was “inactive” throughout.
For `Nc1ncnc2c1ncn2C1CCCC1`, the result in assay [1] and in [2] was inactive. Besides, the Potency result in [3], in assay [4], in assay [5] and in [6] was “inactive” throughout.
